Only a selection was taken, and hits are over-represented in it overall.
Methyltransferases: Primary Screen for Target Class Profiling of Small Molecule Inhibitors of Methyltransferases | 3.9% of 25,000 active | AID 1745853, 2022 | purified enzyme, MTase-Glo SAH luminescence; hits give low values | calls only at 40 µM; call rule not given here
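Each enzyme was reacted with SAM and its substrate, with compounds tested once at 40 uM; SAH formed was read by MTase-Glo luminescence.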
Calls only; . = inactive; + = active, no number; ! = repeats disagree.

SMILES | Methyltransferases
COc1ccc(-c2cc3n(n2)CC(C)(C(=O)NC2CCCCC2)N(Cc2cccc(F)c2)C3=O)cc1 (stereo not drawn) | .
CCOC(=O)CNC(=O)N1Cc2c(sc3c2CCCC3)-n2cccc2C1c1cccc(OC)c1 (stereo not drawn) | .
COc1cc(N2CCC(N3CCN(C)CC3)CC2)ccc1Nc1ncc(Cl)c(-c2c[nH]c3ccccc23)n1 | +
Cc1cc(F)ccc1-c1[nH]nc2ncc(-c3ccnn3C)nc12 | .
Cn1cncc1CNC(=O)c1nc(-c2cccc(N3CCOCC3)c2)cc2c1ccn2C | .
COc1cc2c(NC3CCN(C(C)C)CC3)nc(C3CCCCC3)nc2cc1OCCCN1CCCC1 | +!
Cc1nn2c(c1-c1cccnc1N1CCOCC1)N(C(=O)c1cc3ccccc3n1C)CCC2 | .
CN1C(=O)c2cc(C(=O)NCc3ccccc3F)nn2CC1(C)C(=O)NC1CCCC1 (stereo not drawn) | .
COc1cc2nc(-c3ccc(N4CCN(C)CC4)cc3)nc(NCCN3CCOCC3)c2cc1OC | .
CC1CCCC(NC(=O)C2(C)Cn3c(nc4ccccc43)C(=O)N2Cc2ccccc2F)C1C (stereo not drawn) | .
CCCSCCCN1C(=O)c2cc3occc3n2CC1(C)C(=O)NC1CCCCCCC1 (stereo not drawn) | .
CC(C)CCn1c(=O)c2ccccc2n2c(=O)n(CC(=O)Nc3ccc(Cl)cc3)nc12 | .
CC(C)[C@H](C(=O)Nc1ccc(C(=O)NO)cc1)c1ccccc1 | +
CCCn1c(=O)c2ccc(C(=O)NCC(C)C)cc2n2c(=O)n(CC(=O)c3ccc(C)cc3)nc12 | .
COC(=O)c1cc2n(n1)CC(C)(C(=O)NC1CCC(C)CC1)N(c1cc(Cl)ccc1C)C2=O (stereo not drawn) | .
CCOc1ccc(-c2cc3n(n2)CC(C)(C(=O)NCCC(C)C)N(c2ccccc2CC)C3=O)cc1 (stereo not drawn) | .
CC1(C(=O)NC2CCCCCCC2)Cn2c(ccc2-c2ccco2)C(=O)N1CCCc1ccccc1 (stereo not drawn) | .
CC(C)CNC(=O)c1ccc2c(=O)n(CC(C)C)c3nn(CC(=O)Nc4ccccc4F)c(=O)n3c2c1 | .
C=CCn1c(=O)c2ccc(C(=O)NC(C)C)cc2n2c(=O)n(CC(=O)NC(C)C)nc12 | .
COCCCN1C(=O)c2nc3ccccc3n2CC1(C)C(=O)NC1CCCCC1 (stereo not drawn) | .
Cc1cc(N2CCOCC2)ccc1Nc1nc(NC2CCCCC2)c2[nH]cnc2n1 | +
COc1cc(O)c2c(c1Cl)CC(C)OC2=O (stereo not drawn) | .
COc1ccccc1CNC(=O)C1(C)Cn2nc(-c3ccccc3)cc2C(=O)N1C1CCCCCC1 (stereo not drawn) | .
CCC(C)NC(=O)c1ccc2c(=O)n(C3CC3)c3nn(CC(=O)Nc4ccccc4)c(=O)n3c2c1 (stereo not drawn) | .
CCN1CCN(C(=O)C2CCCN(Cc3ccncc3)CCC(=O)NCC2)CC1 (stereo not drawn) | .
SMILES | Methyltransferases
CCc1ccc(CNC(=O)CCn2ccc3cc(S(=O)(=O)N4CCCCC4)ccc32)cc1 | .
COc1ncc(-c2ccc3nccc(-c4ccnnc4)c3c2)cc1NS(=O)(=O)c1ccc(F)cc1F | +
CN1CCN(Cc2ccc(NC(=O)Cc3ccc(Oc4cc(NC(=O)C5CC5)ncn4)cc3)cc2C(F)(F)F)CC1 | +
NCCc1ccc(O)c(O)c1 | +
COc1cc(N2CCOCC2)ccc1NC(=O)c1csc(-c2cccnc2)n1 | .
COc1ccccc1N1C(=O)c2cc3ccccc3n2CC1(C)C(=O)NC1CCCCC1 (stereo not drawn) | .
CCn1cnnc1CC1CCN(C(=O)c2nccc3ccccc23)C1 (stereo not drawn) | .
Cc1ccccc1CCNC(=O)CCn1ccc2cc(S(=O)(=O)N3CCCCC3)ccc21 | .
COc1ccc(Cn2c(=O)c3ccccc3n3c(-c4ccc(Br)cc4)nnc23)cc1 | .
COc1ccc(Nc2n[nH]nc2C(=O)NCc2ccc3c(c2)OCO3)cc1 | .
COc1cccc(-c2ccc(C(=O)N3CCC(NC(=O)c4ccc(C(F)(F)F)cc4)CC3)cc2)c1 | .
CCCn1c(=O)c2ccccc2n2c(SCC(=O)NCc3ccc(OC)cc3)nnc12 | .
CCN1C(=O)c2cc(C(=O)Nc3ccc(C(C)C)cc3)nn2CC1(C)C(=O)NC1CCCC1 (stereo not drawn) | .
CC(C)CN1CC(COc2ccc3ccccc3c2)Oc2ccnc(-c3ccc(OCC(=O)O)cc3)c2C1=O (stereo not drawn) | .
CC(C)OCCCNC(=O)c1ccc2c(=O)nc3c(-c4cccc(F)c4)n[nH]n3c2c1 | .
C=C1C(=O)OC2CC(C)C(CCC(C)=O)=CCC12 (stereo not drawn) | .
CC(C)N(C[C@H]1O[C@@H](n2cnc3c(N)ncnc32)[C@H](O)[C@@H]1O)C1CC(CCc2nc3ccc(C(C)(C)C)cc3[nH]2)C1 (stereo partly drawn) | +
Cc1nnc(C[C@@H]2C=C(c3ccc(Cl)cc3)c3ccccc3-n3c(C)nnc32)o1 | +
CN(C)C/C=C/C(=O)Nc1cc2c(Nc3ccc(F)c(Cl)c3)ncnc2cc1O[C@H]1CCOC1 | +
CCCn1c(=O)c2ccc(Cl)cc2n2c(=O)n(CC(=O)Nc3ccc(Cl)cc3)nc12 | .
CCOC(=O)c1cc2n(n1)CC(C)(C(=O)NC1CCCC1)N(c1cccc(SC)c1)C2=O (stereo not drawn) | .
Cc1[nH]c2ccccc2c1CCNC(=O)c1ccccc1F | .
Cc1cccc(C)c1NC(=O)Cn1c(=O)oc2cc(S(=O)(=O)N3CC(C)CC(C)C3)ccc21 (stereo not drawn) | .
COc1ccc(CNC(=O)Cn2ccc3cc(S(=O)(=O)N4CCC(C)CC4)ccc32)cc1 | .
Cc1ccc2c(c1)c(-n1cccc1)c1n2CC(C)(C(=O)NC2CCC(C)CC2)N(Cc2ccccc2Cl)C1=O (stereo not drawn) | .
SMILES | Methyltransferases
CCC(C)NC(=O)c1ccc2c(=O)n(CCC(C)C)c3nn(CC(N)=O)c(=O)n3c2c1 (stereo not drawn) | .
CN(Cc1ccc(-c2ccccc2)cc1)CC1CCCCC1 | .
Cc1ccc(NC(=O)Cn2nc3n(C)c(=O)c4ccc(C(=O)NC5CCCCC5)cc4n3c2=O)cc1 | .
Cc1ccc(C)c(N2C(=O)c3cc(C4CC4)nn3CC2(C)C(=O)NC2CCCCCC2)c1 (stereo not drawn) | .
CC(C)C1c2cccn2CCN1C(=O)Nc1cccc(Cl)c1 (stereo not drawn) | .
Cc1cc(Nc2nc(-c3ccccc3)nc3ccccc23)n[nH]1 | .
CCCNC(=O)c1cc2n(n1)CC(C)(C(=O)NCc1ccccc1)N(C)C2=O (stereo not drawn) | .
N#Cc1cccc(-c2c[nH]c3ncnc(N4CCOCC4)c23)c1 | +
Cc1cc(Nc2nc(N[C@@H](C)c3ccc(F)cc3)c(C#N)cc2F)n[nH]1 | +!
OC[C@H]1O[C@@H](n2cnc3c(NCc4ccc(O)cc4)ncnc32)[C@H](O)[C@@H]1O | .
N#Cc1ccc(N2N=C3c4ccc(C(=O)O)cc4CC[C@@H]3[C@@H]2C2CCCC2)cc1Cl | +

Bioassay records deposited in PubChem BioAssay by National Center for Advancing Translational Sciences (NCATS).
